Records with an inconclusive call do not appear. A call without a number means that no potency is given here. Calls of active or inactive are those of the source. Unless noted, calls follow the shape of the dose curve; as a rule, active = well fitted curve in the direction sought with a large enough effect; inconclusive = small, poorly fitted or top-dose-only effect, or another doubt; inactive = no such curve, though single readings can be large; an effect the other way counts as inactive or inconclusive.
Legend:
[1] = Cytotoxicity counterscreen for NFkB agonists and antagonists (AID 624476); also: potency is read from the fitted curve at half-maximal effect
[2] = qHTS Assay for Identification of Small Molecule Agonists for NFkB Signaling Pathway. (AID 624478);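 also: compounds tested together with TNF alpha at its EC50 of 10 pM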
Procedure, shortened: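 Cells carrying an NFkB response element-driven beta-lactamase gene are co-treated with compound and 10 pM TNF alpha for 5 h, and reporter activity is then read as 460 and 530 nm fluorescence.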

[3] = qHTS Assay for Identification of Small Molecule Antagonists for NFkB Signaling Pathway. (AID 624479; calls by dose curve;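 also: pathway stimulated with TNF alpha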; also: potency is read from the fitted curve at half-maximal effect)
[4] = Cell Proliferation Assay against the TMD8 Cell Line (AID 651645); conditions: TMD8 DLBCL cell line proliferation/viability; at 46.1 µM (top of the series) unless noted;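 also: cells exposed to compound for 48 h before reading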
Procedure, shortened: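 Cell viability of the ABC DLBCL line TMD8 is measured by CellTiter-Glo luminescence following a 48-hour incubation with compound. Percent activity uses DMSO as 100% and 9.2 uM bortezomib (final) as 0%.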

[5] = Cell Proliferation Assay against the HBL1 Cell Line (AID 651646); conditions: HBL1 DLBCL cells; at 46.1 µM (top of the series) unless noted;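 also: cells exposed to compound for 48 h before reading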
Procedure, shortened: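 Luminescent ATP read-out (CellTiter-Glo) after 48 h compound exposure of HBL1 cells at 37 °C; percent activity was scaled between DMSO as 100% and 9.2 uM bortezomib (final) as 0%.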

[6] = Cell Proliferation Assay against the TMD8 Cell Line (Caspase readout at 8 hrs) (AID 651713)
Procedure, shortened: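 Percent activity derived from Caspase-Glo signal, DMSO set to 0% and bortezomib (9.2 uM final) to 100%. TMD8 cells were exposed to compound for 8 h in RPMI with 5% FBS.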

[7] = Cell Proliferation Assay against the TMD8 Cell Line (Caspase readout at 16 hrs) (AID 651712); also: potency is read from the fitted curve at half-maximal effect
Procedure, shortened: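 Apoptotic response of TMD8 cells was judged from caspase 3/7 activation following a 16 hour compound incubation at 37 °C. Luminescent signal was converted to percent activity, with DMSO set as 0% and 9.2 uM final bortezomib as 100%.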

Row | SMILES | Potency [1] | outcome [2] | Potency [3] | viability (% of control) [4] [%] | viability, percent of control [5] [%] | Potency [6] | Potency [7]
1 | CC(C)(N)C(=O)N[C@H](COCc1ccccc1)C(=O)N1CCC2(CC1)CN(S(C)(=O)=O)c1ccccc12 | inactive | inactive | inactive | 48.1 | 69.2 | inactive | 
2 | CC(C)c1onc(-c2c(Cl)cccc2Cl)c1COc1ccc(/C=C/c2cccc(C(=O)O)c2)c(Cl)c1 | 11.8 µM (active) | inactive | 21.1 µM (active) | 89.6 | 75.2 | inactive | 
3 | COc1ccc(C2=N[C@H](c3ccc(Cl)cc3)[C@H](c3ccc(Cl)cc3)N2C(=O)N2CCNC(=O)C2)c(OC(C)C)c1 | inactive | inactive |  | 7.72 | 66.4 |  | 
4 | Oc1cccc(-c2nc(N3CCOCC3)c3oc4ncccc4c3n2)c1 | 0.0833 µM (active) | inactive |  | 16.2 | 42.6 |  | 
5 | Cc1ccc(NC(=O)c2cccc(C(C)(C)C#N)c2)cc1Nc1ccc2ncn(C)c(=O)c2c1 | inactive | inactive |  | 11.7 | 41.4 |  | 26.4 µM (active)
6 | CNC(=O)c1ccc(N2C(=S)N(c3ccc(C#N)c(C(F)(F)F)c3)C(=O)C2(C)C)cc1F | inactive | inactive |  | 78.7 | 83.2 | inactive | inactive
7 | CC1(C)Cc2c(-c3ccccc3)c(-c3ccc(Cl)cc3)c(CC(=O)O)n2C1 | 20.9 µM (active) | inactive | 21.1 µM (active) |  | 35.6 |  | 
8 | CCc1cncnc1N1CCN(Cc2nc3ccc(C(F)(F)F)cc3[nH]2)CC1 | inactive | inactive | inactive | 56.3 | 82.4 | inactive | 
9 | COc1ccc(-c2ccc3c(N4CCOC[C@H]4C)nc(N4CCOC[C@H]4C)nc3n2)cc1CO | inactive | inactive | inactive | 25 | 57.8 | inactive | 
10 | COc1ccc(-c2oc3cc(OC)ccc3c2C(=O)c2ccc(C#N)cc2)cc1 | inactive | inactive | inactive | 52.2 | 76 | inactive | 
11 | COc1ccccc1-c1cccc(-c2c(O)c3cc(C#N)c(Cl)cc3[nH]c2=O)c1 | inactive | inactive |  | 86.6 | 80.1 | inactive | inactive
12 | O=C(c1cc(Cc2n[nH]c(=O)c3ccccc23)ccc1F)N1CCN(C(=O)C2CC2)CC1 | inactive | inactive | inactive | 58.9 | 64.8 | inactive | 
13 | Cn1cnc2c(F)c(Nc3ccc(Br)cc3Cl)c(C(=O)NOCCO)cc21 | inactive | inactive | inactive | 79.9 | 76.1 | inactive | 
14 | COc1ccc(CCN2CCN(CCCc3ccccc3)CC2)cc1OC | inactive | inactive | inactive | 83.9 | 85.9 | inactive | 
15 | O=S(=O)(N=Cc1c(O)ccc2ccccc12)c1cccs1 | inactive | inactive | inactive | 49.7 | 72.6 | inactive | 
16 | N#CC[C@H](C1CCCC1)n1cc(-c2ncnc3[nH]ccc23)cn1 | inactive | inactive | 16.8 µM (active) | 33.1 | 65.7 | inactive | 

Row | SMILES | Potency [1] | outcome [2] | Potency [3] | viability (% of control) [4] [%] | viability, percent of control [5] [%] | Potency [6] | Potency [7]
17 | COc1nc(-c2ccc3c(c2)OCO3)n(-c2ccc(NC(=O)CSc3ccccc3)cc2)n1 | inactive | inactive | inactive | 60.1 | 68.5 | inactive | 
18 | CCOC(=O)N[C@@H]1CC[C@@H]2[C@@H](C1)C[C@H]1C(=O)O[C@H](C)[C@H]1[C@@H]2C=Cc1ccc(-c2cccc(F)c2)cn1 | inactive | inactive | inactive | 42.8 |  | inactive | 
19 | Cc1n[nH]c(C)c1Cc1sc2c(c1C(=O)N1C[C@H](O)CO1)c(=O)n(C)c(=O)n2CC(C)C | inactive | inactive | inactive | 68.3 | 76 | inactive | 
20 | Cc1ccnc(NS(=O)(=O)c2ccc(NC(=O)Nc3ccc(S(=O)(=O)Nc4nccc(C)n4)cc3)cc2)n1 | inactive | inactive | 16.8 µM (active) | 48.6 |  | inactive | 
21 | CCCn1c(=O)c2[nH]c(C34CC5CC3C[C@@H](C5)C4)nc2n(CCC)c1=O | inactive | inactive |  | 30.5 | 60.2 | inactive | 18.7 µM (active)
22 | Nc1cccc(S(=O)(=O)N2CCCN(S(=O)(=O)c3ccc4c(c3)OCCO4)CC2)c1 | inactive | inactive |  | 46.2 | 78.2 | inactive | 
23 | Nc1nc2[nH]cc(CCc3ccc(C(=O)N[C@@H](CCC(=O)O)C(=O)O)cc3)c2c(=O)[nH]1 | inactive | inactive | inactive | 40 | 74.6 | inactive | 
24 | CCN(CC)CCCC(C)Nc1nc(C)cc(Nc2ccc3nc(C)cc(N)c3c2)n1 (stereo not drawn) | inactive | inactive | inactive | 65.5 | 67.9 | inactive | 
25 | CCOc1cc(N2CCC(O)CC2)ccc1Nc1ncc2c(n1)N(C)c1ccccc1C(=O)N2C | inactive | inactive |  | 2.87 | 29 |  | 20.9 µM (active)
26 | CCCc1nc2c(C)cc(-c3nc4ccccc4n3C)cc2n1Cc1ccc(-c2ccccc2C(=O)O)cc1 | inactive | inactive | inactive | 71.5 | 70.6 | inactive | 
27 | CCOc1cc(C=C2C(=O)N(c3ccccc3)N=C2C)cc(Cl)c1OCC(=O)OC | inactive | inactive |  | 81.8 | 46.9 |  | 
28 | S=C(NCc1ccc2c(c1)OCO2)N1CCN(c2ncnc3c2oc2ccccc23)CC1 | inactive | inactive |  | 26.5 | 40.5 |  | inactive
29 | CNC(=O)c1ccc(C)c(-n2c(C)cc(OCc3ccc(F)cc3F)c(Br)c2=O)c1 | inactive | inactive | inactive | 53 | 44.5 | inactive | 
30 | NC(=O)C1CCCc2c1[nH]c1ccc(Cl)cc21 (stereo not drawn) | inactive | inactive | inactive | 94.1 | 73.1 | inactive | 
31 | Fc1ccc(Cl)cc1-c1nc(Nc2ccncc2)c2nccnc2n1 | inactive | inactive | inactive | 98.1 | 93.2 | inactive | 
32 | CS(=O)(=O)c1cccc(CNc2nc(Nc3ccc4c(c3)CCC(=O)N4)ncc2C(F)(F)F)c1 | inactive | inactive | inactive |  | 120 | inactive | inactive
